Shown are actives, neighbours in structure and some others; about 19% of the full set was active somewhere.
TGFb SMAD3 inh = TGF-b pathway inhibition | HepG2 CAGA-GFP TGF-b/SMAD3 reporter, GFP fluorescence, 18 h; TGF-beta stimulated, 500 pg/mL final | Potency, µM (top dose mostly 46.1 µM), hits mostly inhibitors | 410,000 compounds, 1.2% hits | AID 588855; note: nearly all actives have a fitted effect of over 65% in size
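Using HEPG2 CAGA-GFP reporter cells at 1000 cells/well, we pinned test compounds, stimulated with recombinant TGF-beta (500 pg/mL final) and measured total well GFP after 18 h.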
TDP1 cell noCPT = qHTS for Inhibitors of human tyrosyl-DNA phosphodiesterase 1 (TDP1): qHTS in cells in absence of CPT. DT40 Tdp1-/- hTDP1 cells, no CPT, ATP luminescence, 48 h. Potency, µM (top dose mostly 46.2 µM), hits mostly inhibitors. 420,000 compounds, 15% hits. AID 686978, 2013; note: nearly all actives have a fitted effect of over 55% in size
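Stably hTDP1-transfected Tdp1-null chicken DT40 cells were treated with library compounds minus camptothecin and grown for at least 48 hr at 37 °C, after which cellular ATP was quantified by luminescence.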
ASM inhibitor = human S-ASM enzyme inhibition. placental ASM, HMU-PC fluorogenic substrate, 60 min. Potency, µM (highest dose often 57.5 µM), most hits filed as inhibitors. 340,000 compounds, 0.006% hits
Target sequence (P17405 47-631 limits assumed): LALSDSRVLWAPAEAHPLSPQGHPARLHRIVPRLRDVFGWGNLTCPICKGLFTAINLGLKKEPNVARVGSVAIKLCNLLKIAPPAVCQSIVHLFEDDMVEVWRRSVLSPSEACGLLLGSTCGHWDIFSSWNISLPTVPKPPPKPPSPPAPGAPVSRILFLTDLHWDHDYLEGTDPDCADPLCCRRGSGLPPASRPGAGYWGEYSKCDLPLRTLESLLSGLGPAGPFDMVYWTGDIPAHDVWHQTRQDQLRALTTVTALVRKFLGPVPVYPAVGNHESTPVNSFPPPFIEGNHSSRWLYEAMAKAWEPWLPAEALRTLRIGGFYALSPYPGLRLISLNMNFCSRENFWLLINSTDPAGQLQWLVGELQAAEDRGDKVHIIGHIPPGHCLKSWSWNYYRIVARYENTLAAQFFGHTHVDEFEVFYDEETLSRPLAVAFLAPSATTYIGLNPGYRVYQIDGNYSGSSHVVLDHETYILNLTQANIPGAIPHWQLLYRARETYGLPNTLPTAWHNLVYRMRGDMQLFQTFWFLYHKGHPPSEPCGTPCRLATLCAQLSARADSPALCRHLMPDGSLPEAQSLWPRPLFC
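Human placenta-derived ASM preincubated with compound 10 min at room temperature, then reacted with 9 uM (final) fluorogenic HMU-PC substrate for 60 min at 37 C. Stop solution raises pH to 10; fluorescence read at Ex 386/Em 447 nm.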
IL1B secr inh = blocks inflammasome-driven IL-1 beta release; 360,000 compounds, 4.7% hits; THP-1 LPS/ATP IL-1B secretion, AlphaLISA, 16 h; hits give low values; activity change, % at 57.5 µM; in the data active = activity change below about -50%; inconclusive = mostly about -30% to -49%
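Secreted IL-1B measured by AlphaLISA bead assay after 16 h compound exposure of THP-1 cells; compounds (final up to 57.5 uM) added 1 h before LPS (250 ng/mL) and ATP (1.25 mM) stimulation; lower signal means less secretion.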
TDP1 cell CPT = DT40-hTDP1 cell growth loss with CPT; Potency, µM (doses to about 46.2 µM), hits mostly inhibitors; AID 686979; 420,000 compounds, 12% hits; chicken DT40 Tdp1-/-;hTDP1 cells + 20 nM CPT, ATP luminescence, 48 h; note: nearly all actives have a fitted effect of over 55% in size
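Cell growth measured by CellTiter-Glo luminescence after a minimum 48 h, 37 C compound exposure with 20 nM CPT in Tdp1-knockout DT40 cells stably expressing hTDP1, seeded 400/well; qHTS titration format.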
HepG2 tox = counter-screen for TGF-b inhibitors: cytotoxicity in HepG2 cells; 410,000 compounds, 0.76% hits; AID 588856; Potency, µM (doses to about 46.1 µM), actives largely listed as cytotoxic; HepG2 CAGA-GFP viability, ATP luminescence, 18 h
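HepG2 CAGA-GFP cells (1000/well, DMEM with 1% FBS) received compound, then TGF-beta at 500 pg/mL final, and were incubated 18 hours at 37 degrees C. Viability was read by CellTiter-Glo luminescence. Media-only wells were set as complete cell-killing and DMSO as no toxicity.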
Each line names hits and unclear results; the compound was inactive in the other large screens. Unless noted, calls come from the whole dose curve; as a rule, active = well fitted curve in the direction sought with a large enough effect; inconclusive = small, poorly fitted or top-dose-only effect, or another doubt; inactive = no such curve, though single readings can be large; an effect the other way counts as inactive or inconclusive.

CCOc1ccccc1C(=O)NCC(=O)OCC(=O)N1CCCC1	none
CN(CC(=O)Nc1cccc(F)c1)C(=O)c1cccc(S(=O)(=O)N2CCN(c3ccc(F)cc3)CC2)c1	TGFb SMAD3 inh 13µM, TDP1 cell noCPT 21µM, ASM inhibitor inconclusive, TDP1 cell CPT 21µM
COc1ccc(Cl)cc1NS(=O)(=O)c1cccc(C(=O)NC2CCN(Cc3ccccc3)CC2)c1	TGFb SMAD3 inh inconclusive, TDP1 cell noCPT inconclusive, IL1B secr inh -57, TDP1 cell CPT inconclusive
CCCn1c(C(C)NS(=O)(=O)c2ccccc2)n[nH]c1=S (stereo not given)	none
O=C(c1ccc(CN2CCc3ccccc3C2)cc1)N1CCCCC1	TDP1 cell noCPT inconclusive
COc1ccc(NC(=O)C(=O)NCC2(c3ccccc3)CCCC2)c(OC)c1	TDP1 cell noCPT inconclusive, TDP1 cell CPT inconclusive (no result: ASM inhibitor, IL1B secr inh)
COc1ccc2c(c1)c(C(=O)N/N=C/c1ccc(OC)c(OC)c1)c(C)n2C	TDP1 cell noCPT 12µM, TDP1 cell CPT 18µM
Cc1ccc(NC(=O)CSc2nncc3ccccc23)cc1	none
COc1ccc(NC(=O)c2c(NC(=O)CNCC(C)C)sc3c2CCC3)c(OC)c1	TGFb SMAD3 inh inconclusive, TDP1 cell noCPT 6.5µM, TDP1 cell CPT 4.1µM
COc1ccccc1CNC(=O)Cc1ccc(C)cc1	TDP1 cell noCPT inconclusive, TDP1 cell CPT inconclusive
O=C(Cc1ccccc1)NCC(=O)N1CCN(Cc2cccc(Cl)c2)CC1	TDP1 cell noCPT inconclusive, TDP1 cell CPT inconclusive
COc1ccc(OC)c(NC(=O)c2c(NCc3cccs3)sc3c2CCCC3)c1	TGFb SMAD3 inh 16µM, TDP1 cell noCPT inconclusive, TDP1 cell CPT inconclusive (no result: ASM inhibitor, IL1B secr inh)
CCCCN(CCCC)CC(O)c1cc(Cl)cc2c1-c1ccc(Cl)cc1C2=Cc1ccc(Cl)cc1 (stereo not given)	TDP1 cell noCPT inconclusive, TDP1 cell CPT 8.9µM (no result: ASM inhibitor, IL1B secr inh)
CCOC(=O)c1c(C)oc2ccc(N(C(=O)c3ccncc3)S(=O)(=O)c3ccc(F)cc3C)cc12	TGFb SMAD3 inh inconclusive, TDP1 cell noCPT 23µM, TDP1 cell CPT inconclusive, HepG2 tox 14µM (no result: ASM inhibitor, IL1B secr inh)
O=C1CN(C(=O)CSc2nc3cc(Cl)ccc3c(=O)n2Cc2ccccc2)c2ccccc2N1	TDP1 cell noCPT inconclusive, IL1B secr inh -72, TDP1 cell CPT inconclusive
CCCn1c(N)c(N(CCOC)C(=O)/C=C/c2ccc(C(=O)OC)cc2)c(=O)[nH]c1=O	none
COC(=O)c1cn(NC(=O)C2CCC(C)CC2)c(=O)c2ccccc12 (stereo not given)	none
O=C(NCc1ccco1)c1cc(-c2cccs2)nc2ccccc12	TGFb SMAD3 inh inconclusive, TDP1 cell noCPT inconclusive, TDP1 cell CPT inconclusive
COc1ccc(CCc2nnc(CCC(=O)N(C)Cc3ccnc4ccccc34)o2)cc1	TDP1 cell noCPT 4.6µM, TDP1 cell CPT inconclusive
Cc1ccc(/C=C(\C#N)c2nn(-c3ccccc3)c(N)c2C#N)cc1	TGFb SMAD3 inh inconclusive, TDP1 cell noCPT 15µM, IL1B secr inh inconclusive, TDP1 cell CPT inconclusive
CCOC(=O)C1=C(C)c2ccccc2OC1(CC)C(=O)OCC (stereo not given)	TDP1 cell noCPT inconclusive, TDP1 cell CPT inconclusive
CNc1cncc(-c2cccc(C(=O)NC3CC3)c2)n1	TDP1 cell noCPT inconclusive, TDP1 cell CPT inconclusive (no result: ASM inhibitor)
Cc1ccc(NC(=S)N(Cc2cccs2)Cc2cc3cc(C)cc(C)c3[nH]c2=O)cc1	TDP1 cell noCPT inconclusive, TDP1 cell CPT inconclusive
COc1ccc(CNCc2ccc(OC)c3ccccc23)cc1	TDP1 cell noCPT inconclusive, IL1B secr inh -76, TDP1 cell CPT inconclusive
NC(=O)C1CCN(C(=O)C(Cc2ccccc2)NC(=O)c2ccccc2)CC1 (stereo not given)	none

Compound activity: PubChem BioAssay, National Center for Advancing Translational Sciences (NCATS)
